Results filed as inconclusive are left out. Entries that show only a call come without a potency. Values without a mark were called inactive. The source made the active and inactive calls. Calls come from the whole dose curve; as a rule, active = well fitted activation curve with a large enough effect in the repeat runs; inconclusive = weak or mixed curves; inactive = no such curve, though single readings can be large or run the other way.
Potency is the fitted concentration of half-maximal effect.

Sequence of Nuclear receptor subfamily 1 group I member 3 (Homo sapiens) (Q14994 whole entry, looked up): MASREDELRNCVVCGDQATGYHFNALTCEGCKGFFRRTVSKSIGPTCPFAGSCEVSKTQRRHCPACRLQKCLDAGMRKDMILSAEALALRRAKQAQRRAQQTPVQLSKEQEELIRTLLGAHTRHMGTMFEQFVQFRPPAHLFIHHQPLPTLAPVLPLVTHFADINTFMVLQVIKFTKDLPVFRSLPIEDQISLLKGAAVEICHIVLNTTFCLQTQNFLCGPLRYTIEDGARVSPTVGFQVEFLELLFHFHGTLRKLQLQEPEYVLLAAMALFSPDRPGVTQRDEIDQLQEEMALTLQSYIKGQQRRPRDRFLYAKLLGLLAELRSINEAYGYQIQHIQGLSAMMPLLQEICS

This assay concerns the target Nuclear receptor subfamily 1 group I member 3 (Homo sapiens) (UniProt Q14994). Briefly: qHTS assay to identify small molecule agonists of the constitutive androstane receptor (CAR) signaling pathway (AID 1224839).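 For activation: HepG2 cells stably carrying human CAR and a CYP2B6 luciferase reporter.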 Note: nearly all actives have a fitted effect of over 15% in size. The following applies: HepG2 hCAR CYP2B6-luciferase, agonist mode, 24 h; series mostly up to 92.4 µM. The source says:
National Center for Advancing Translational Sciences [NCATS] NIH Chemical Genomics Center [NCGC] U.S. Environmental Protection Agency [EPA] National Institutes of Environmental Health Sciences [NIEHS] National Toxicology Program [NTP] Assay overview: The constitutive androstane receptor (CAR) is a nuclear receptor which regulates multiple drug metabolizing enzymes (DMEs) and transporters. Activating CAR will generally increase the transcription and subsequent translation of CYP2B6 and CYP3A4. These two DMEs represent about 50% of the drug metabolizing potential in the body. […] Recently, there have also been studies performed indicating CARs role in energy metabolism and cancer therapy. Therefore, inducing CARs activity could have a potential effect on diabetes and cancer. Identifying environmental toxins and compounds which modulate CAR, through the use of the Tox21 10K compound collection, will be an important step in determining the toxicity and potential therapeutic effects these factors will have on the human body.
Assay Protocol Summary: A double-stable (hCAR and CYP2B6-2.2kb) transfected cell line, derived from human hepatoma (HepG2) cells, was utilized for the duration of the quantitative high-throughput screens. The HepG2-CYP2B6-hCAR cells suspended in DMEM culture medium supplemented with 10% FBS, 5 ug/mL blasticidin, 0.5 mg/mL geneticin, 100 U/mL penicillin and 100 ug/mL streptomycin were dispensed at 2500 cells/4 uL/well in 1536-well white solid bottom plates using a Multidrop Combi. After the assay plates were incubated at 37 C/5% CO2 for 4 hrs, 23 nL of compounds at 15 concentrations (from 5-48 columns) or positive control (from 1 to 4 columns) were transferred to the assay plates using a Pintool station. One uL of PK11195, was added using a Flying Reagent Dispenser to generate a final concentration of 0.75 uM PK11195 inside each well. After a 24 hr incubation period at 37 C/5% CO2, four uL of ONE-Glo reagent was added into the assay plates using a Flying Reagent Dispenser. After a 30 min incubation period at room temperature, the luminescence intensity in the assay plates was measured using a ViewLux plate reader.
Take `CC(=O)O[C@H]1CC[C@@]2(C)C(=CC[C@@H]3[C@@H]2CC[C@]2(C)C(C(C)=O)=CC[C@@H]32)C1`: the Potency entry is “inactive”.
Still for that read-out and setting: as for `O=c1[nH]cnc2c1ncn2[C@@H]1O[C@H](CO)[C@@H](O)[C@H]1O`, the entry is “inactive”.
With `O=C1CCC(C2CCCCC2)CC1`, the Potency result is “inactive”.
On to `COc1cc(N)c(Cl)cc1C(=O)NC1CCN(Cc2ccccc2)CC1`, for which the Potency was 6.68 µM (active).
Consider `Cc1c(C(=O)NCCO)[n+](=O)c2ccccc2n1[O-]`, for which the Potency entry is “inactive”.
As to `CC(C)CC(=O)OCc1ccccc1`, the Potency result is “inactive”.
With `NC1=NCC2c3ccccc3Cc3ccccc3N12` (stereo not given), the Potency result was “inactive”.
Take `Cc1ccc([N+](=O)[O-])c(N)c1`: the Potency entry was “inactive”.
On the same count and under the same terms, as for `CCOC(=O)c1cc(=O)c2c(OCC(COc3cccc4oc(C(=O)OCC)cc(=O)c34)OC(=O)[C@@H](N)CCCCN)cccc2o1`, the entry is “inactive”.
For the compound `O=C(Cl)c1cccc([N+](=O)[O-])c1`, the Potency result was “inactive”.
Consider `CCN1CC(CCN2CCOCC2)C(c2ccccc2)(c2ccccc2)C1=O` (stereo not given), for which the Potency entry is “inactive”.
On to `NC/C=C/C(=O)O`, for which the Potency entry is “inactive”.
Turning to `CCN(CC)CCOc1ccc(Cc2ccccc2)cc1`, the Potency result was “inactive”.
Turning to `CN(C)C(=O)NC1(c2ccccc2)CCN(CCC[C@]2(c3ccc(Cl)c(Cl)c3)CCCN(C(=O)c3ccccc3)C2)CC1`, the activation is -6.21% [at 19 µM].
In the case of `FC(F)(F)C(F)(F)C(F)(F)C(F)(F)C(F)(F)C(F)(F)C(F)(F)C(F)(F)Br`, the Potency entry is “inactive”.
For `CCOc1ccc(NC(N)=O)cc1`, the Potency entry is “inactive”.
Same read-out and setting: as for `COc1ccccc1N1CCN(CCCNc2cc(=O)n(C)c(=O)n2C)CC1`, the entry is “inactive”; as for `COc1ccc(Nc2ccc(OC)cc2)cc1`, 17.5 µM (active).
In the case of `CC/C=C\CCOC(=O)CCCCC`, the Potency result is “inactive”.
The same measure, in the same setting: as for `Cc1cc2nc(N)sc2cc1C`, the figure is 2.19 µM (active); as for `CN1CCN(c2c(F)cc3c(=O)c(C(=O)O)cn4c3c2SCC4)CC1`, “inactive”.
Still for that read-out and setting: as for `CC(C)NCC(O)COc1ccc(CCOCC2CC2)cc1` (stereo not given), the entry is “inactive”.
For the compound `O=Cc1ccc(O)c(O)c1O`, the Potency result is “inactive”.
`CCC/C=C/CO`: the Potency entry is “inactive”.
On the same count and under the same terms, as for `C[C@@H](N)C(=O)O`, the entry is “inactive”; as for `O=C1N(c2ccccc2)c2ccccc2C1(Cc1ccncc1)Cc1ccncc1`, “inactive”; as for `OCCN1CCN(CCO)CC1`, “inactive”.
With `O=C1CCCCCCCCCCC(=O)OCCO1`, the Potency entry is “inactive”.
For `CCOC(=O)CS`, the Potency entry is “inactive”.
Turning to `Oc1ccccc1C=NCc1ccccc1`, the Potency entry was “inactive”.
The same measure, in the same setting: as for `CCC(=O)c1ccc2c(c1)N(CCCN(C)C)c1ccccc1S2`, the entry is “inactive”; as for `C=C(C)C(=O)OCCOP(=O)(O)O`, “inactive”.
Same read-out and setting: as for `CC1(C)C(=O)N(Cl)C(=O)N1Br`, the entry is “inactive”.
As for `CCOc1ccc2nc(N)sc2c1`, the Potency is 21.5 µM (active).
Regarding `CC(C)=CCC[C@](C)(O)[C@@H]1CC=C(C)CC1`, the Potency entry was “inactive”.
Turning to `FC(F)(F)c1ccccc1`, the Potency result is “inactive”.
For the compound `CCCOCCC`, the Potency result was “inactive”.
In the case of `CCOC(=O)C(Br)c1ccccc1` (stereo not given), the Potency entry is “inactive”.
In the case of `Nc1cccc(S(=O)(=O)O)c1`, the Potency entry was “inactive”.
As for `CCCOc1ccc2c(c1)CC[C@@H]1[C@@H]2CC[C@]2(C)C(OC)CC[C@@H]12` (stereo not given in full), the Potency entry was “inactive”.

For the origin of these results see PubChem BioAssay (Tox21).
